From PubChem
This is a sample that favours compounds with a hit; in the whole collection about 7.5% have one here.
HCMV antiviral = qHTS Assay for inhibitors of the human cytomegalovirus (HCMV). actives 4.5% (n = 410,000). HFF cells, HCMV-luciferase reporter, 72 h; active compounds read low. activity change, negative = inhibition, % at 57.5 µM; in the data active = activity change below about -60%; inconclusive = no clear call, values can overlap the other calls; inactive = above about -39%
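Two-dose cell screen: HFF monolayers treated with compounds and infected with luciferase-expressing HCMV at 1 PFU/cell, 72 h at 37C, then lysed for luciferase measurement.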
Vaccinia mCherry = qHTS for Stage-Specific Inhibitors of Vaccinia Orthopoxvirus: mCherry Reporter Primary qHTS. Vaccinia virus mCherry reporter infection, fluorescence. Potency, µM (top dose mostly 36.5 µM), hits mostly inhibitors. actives 0.63% (n = 310,000). AID 720579, 2013; calls by dose curve; tested in A549 cells; note: nearly all actives have a fitted effect of over 35% in size
FMDV antiviral = High Throughput Screening for Foot and Mouth Disease Virus Antivirals. FMDV antiviral cell-based qHTS. Potency, µM (top dose mostly 57.9 µM), most hits filed as inhibitors. actives 1.2% (n = 410,000); calls by dose curve; tested in HEK293T cells; note: read-out not given here; nearly all actives have a fitted effect of over 45% in size
Vaccinia Venus = qHTS for Stage-Specific Inhibitors of Vaccinia Orthopoxvirus: Venus Reporter Primary qHTS | actives 0.46% (n = 330,000) | Vaccinia virus Venus reporter expression, fluorescence | Potency, µM (doses to about 36.5 µM), hits mostly inhibitors; calls by dose curve; tested in A549 cells; note: nearly all actives have a fitted effect of over 30% in size
HCV inhibitor = qHTS Assay for Inhibitors of Hepatitis C Virus (HCV); Potency, µM (highest dose often 41.8 µM), most hits filed as inhibitors; Huh7.5.1 HCVcc-Cre infection, luciferase reporter, 44 h; AID 651820, 2012; actives 3.4% (n = 340,000)
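Infectious HCV cell culture screen: compound-treated cells (1,000/well, pre-plated 4 h) are infected with HCVcc-Cre at roughly 0.5 moi and grown 44 h. Infection is quantified by luciferase signal after 15 min substrate incubation at room temperature.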
Giardia FBPA inh-1 = qHTS Assay for Inhibitors of Fructose-1,6-bisphosphate Aldolase from Giardia Lamblia; A8B2U2; purified Giardia FBPA; Potency, µM (doses to about 59.6 µM), usual class: inhibitors; actives 0.71% (n = 290,000); AID 2451, 2010; note: nearly all actives have a fitted effect of over 55% in size
Target sequence (A8B2U2 whole entry, looked up): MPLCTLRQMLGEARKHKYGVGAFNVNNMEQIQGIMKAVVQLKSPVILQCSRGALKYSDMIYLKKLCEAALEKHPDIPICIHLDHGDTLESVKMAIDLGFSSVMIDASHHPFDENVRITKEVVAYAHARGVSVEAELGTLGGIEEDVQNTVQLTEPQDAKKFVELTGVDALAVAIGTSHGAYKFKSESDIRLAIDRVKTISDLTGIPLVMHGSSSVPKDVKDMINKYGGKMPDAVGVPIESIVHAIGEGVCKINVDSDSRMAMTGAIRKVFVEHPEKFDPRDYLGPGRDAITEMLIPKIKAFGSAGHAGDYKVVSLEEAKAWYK
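40 nM FBPA preincubated 10 min at RT with compound (up to 57.5 uM final), then substrate plus GAPDH/TPI/NAD/arsenate coupling and diaphorase/resazurin added. Fluorescence read after 20 min at RT, 525/598 nm.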
Giardia growth = qHTS Assay for Inhibitors of Fructose-1,6-bisphosphate Aldolase from Giardia Lamblia: Giardia lamblia growth inhibition | Potency, µM (highest dose often 57.5 µM), actives largely listed as inhibitors | shares compounds with Giardia FBPA inh-1 | actives 5% (n = 1,500) | Giardia lamblia trophozoite growth inhibition;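 note: trophozoites exposed to compound for 48 h at 37 °C; nearly all actives have a fitted effect of over 70% in size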
Mammal cell tox = qHTS Assay for Inhibitors of Fructose-1,6-bisphosphate Aldolase from Giardia Lamblia: Mammalian cellular toxicity; shares compounds with Giardia FBPA inh-1; actives 4% (n = 1,500); mammalian cell viability counter-screen, qHTS; Potency, µM (top dose mostly 57.5 µM), actives largely listed as inhibitors; AID 2786, 2010;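 note: Chinese hamster ovary cells used as mammalian cytotoxicity surrogate; viability measured as cellular ATP by luminescence; compound exposure lasted 48 h before reading; nearly all actives have a fitted effect of over 60% in size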
Giardia FBPA inh-2 = qHTS Assay for Inhibitors of Fructose-1,6-bisphosphate Aldolase from Giardia Lamblia: Primary screen confirmation | shares compounds with Giardia FBPA inh-1 | purified Giardia aldolase enzyme activity, qHTS | Potency, µM (titrated, usually from 57.5 µM), actives largely listed as inhibitors | actives 5% (n = 1,500) | AID 2787, 2010; note: nearly all actives have a fitted effect of over 45% in size
Rabbit FBPA inh = qHTS Assay for Inhibitors of Fructose-1,6-bisphosphate Aldolase from Giardia Lamblia: Rabbit FBPA Selectivity; Rabbit muscle FBPA enzyme inhibition, selectivity counter-screen; shares compounds with Giardia FBPA inh-1; actives 4% (n = 1,500); Potency, µM (series often up to 57.5 µM), usual class: inhibitors; note: nearly all actives have a fitted effect of over 60% in size
Target sequence (P00883 whole entry, looked up): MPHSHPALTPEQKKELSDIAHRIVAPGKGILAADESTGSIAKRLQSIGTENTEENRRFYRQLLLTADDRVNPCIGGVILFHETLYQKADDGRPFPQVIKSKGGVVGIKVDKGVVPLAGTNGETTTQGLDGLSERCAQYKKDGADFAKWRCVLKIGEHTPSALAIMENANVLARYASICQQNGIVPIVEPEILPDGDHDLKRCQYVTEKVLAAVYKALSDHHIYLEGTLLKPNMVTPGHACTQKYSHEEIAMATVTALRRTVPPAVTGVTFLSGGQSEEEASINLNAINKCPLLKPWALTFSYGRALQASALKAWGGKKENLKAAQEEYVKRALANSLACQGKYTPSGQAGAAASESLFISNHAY
GAPDH coupling = qHTS Assay for Inhibitors of Fructose-1,6-bisphosphate Aldolase from Giardia Lamblia: Coupling assay counterscreen confirmation; shares compounds with Giardia FBPA inh-1; GAPDH coupling enzyme counterscreen, biochemical, qHTS; Potency, µM (titrated, usually from 57.5 µM), actives largely listed as inhibitors; actives 6% (n = 1,500); AID 2795, 2010; note: nearly all actives have a fitted effect of over 55% in size
Numbers stand for hits; - = inactive; ? = inconclusive; . = not tested or not shown; [ ] = another dose, or the depositor's remark. Unless noted, calls come from the whole dose curve; as a rule, active = well fitted curve in the direction sought with a large enough effect; inconclusive = small, poorly fitted or top-dose-only effect, or another doubt; inactive = no such curve, though single readings can be large; an effect the other way counts as inactive or inconclusive.

SMILES | HCMV antiviral | Vaccinia mCherry | FMDV antiviral | Vaccinia Venus | HCV inhibitor | Giardia FBPA inh-1 | Giardia growth | Mammal cell tox | Giardia FBPA inh-2 | Rabbit FBPA inh | GAPDH coupling
CCCCn1cnc2c(=S)nc(N)[nH]c21 | ? | - | - | - | - | 7.06µM | - | - | - | - | -
CC(C)CNC(=S)N(Cc1ccco1)Cc1cc2cc3c(cc2[nH]c1=O)OCCO3 | ? | - | - | ? | ? | - | . | . | . | . | .
CC(C)OC(=O)CC1C(=O)NCCN1C(=S)NC(=O)c1ccc(F)cc1 (centres undefined) | ? | - | - | - | - | 15.8µM | - | - | - | - | -
O=C(NCc1cc(Cl)cc(Cl)c1)c1ccc2nc([C@H]3C[C@H](O)[C@@H](CO)O3)[nH]c2c1 | - | - | - | - | . | . | . | . | . | . | .
O=C(CCCC(=O)OCC(=O)c1ccc(Cl)cc1)NC1CCCCC1 | - | - | - | - | - | - | . | . | . | . | .
CCCCc1c(O)nc(SC2CC(=O)N(c3ccc(C(=O)OCC)cc3)C2=O)[nH]c1=O (centres undefined) | - | . | - | . | - | 7.08µM | -[10.4 µM] | - | - | - | -
COc1cccc(CNCCc2c[nH]c3ccccc23)c1 | - | ? | - | - | - | - | . | . | . | . | .
CN1CCc2c1nc1ccccc1c2NC(=O)CN1CCCC1 | - | - | - | - | - | 17.8µM | -[10.4 µM] | - | - | - | -
CCOc1ccc(C(=O)N2CCN(Cc3ccccc3)CC2)cc1 | - | - | . | - | - | - | . | . | . | . | .
Cc1ncoc1C(=O)Nc1ncc([N+](=O)[O-])s1 | - | - | - | - | - | 17.7µM | ? | - | - | - | -
COc1ccc(Oc2nc3c(C)cccn3c(=O)c2/C=C(\C#N)c2nc3ccccc3[nH]2)cc1 | - | - | - | - | . | . | . | . | . | . | .
CCOC(=O)N1CCC(N2C(=O)c3ccc(C(=O)Nc4ccc(OC)c(OC)c4)cc3C2=O)CC1 | ? | . | - | . | - | - | . | . | . | . | .
CCCCC1(C)NC(=S)N2N1C(=S)NC2(C)CCCC (centres undefined) | - | - | - | - | - | 15.8µM | ? | - | - | - | -
CCOC(=O)C1=C(CSc2nc3c(cc2C#N)CN(C)CC3)OC(N)=C(C#N)C1c1ccccc1 (centres undefined) | - | - | - | - | ? | - | . | . | . | . | .
C=CCNC(=S)N/N=C(\C)c1cccnc1 | - | - | - | - | ? | 15.8µM | - | - | - | - | -
CCCCCn1cnc2c(=S)nc(N)[nH]c21 | ? | - | - | - | ? | 2.81µM | - | - | - | - | -
Cc1ccc(C)c(CN2C(=O)c3ccccc3S(=O)(=O)c3ccc(C(=O)Nc4cc(F)ccc4F)cc32)c1 | - | - | - | - | . | . | . | . | . | . | .
O=C(O)c1cc(O)c(O)c(O)c1 | . | ? | - | ? | . | 3.54µM | - | 39.8µM | 14.1µM | 20µM | 25.1µM
Cc1cccc(NC2=C/C(=N/S(=O)(=O)c3cccs3)c3ccccc3C2=O)c1 | - | - | ? | - | 2.82µM | 0.199µM | 15.8µM | 20µM | ? | - | 2.51µM
CCOc1ccc(NC(=O)C2CCN(C(=O)N3CC(C)Oc4ccc(Cl)cc43)CC2)cc1 (centres undefined) | - | - | - | - | . | . | . | . | . | . | .
Oc1c(/C=N/c2ncn[nH]2)ccc2ccccc12 | - | . | - | . | - | 8.89µM | - | - | 8.91µM | 39.8µM | ?
CCN1CCN(CCOCCOc2ccccc2-c2ccccc2)CC1 | . | . | . | . | . | 17.7µM | -[10.4 µM] | - | - | - | -
Cc1ccc(C2C(C#N)=C(N)N(c3cccnc3)C3=C2C(=O)CCC3)c(C)c1 (centres undefined) | - | - | - | - | - | - | . | . | . | . | .
Cc1ccc2c(c1)c(=O)c(C(=O)c1ccccc1)cn2Cc1ccccc1F | - | ? | - | ? | . | . | . | . | . | . | .
Cc1ccccc1-c1nc(N2CCNCC2)c2ccccc2n1 | . | . | - | . | . | - | . | . | . | . | .
SMILES | HCMV antiviral | Vaccinia mCherry | FMDV antiviral | Vaccinia Venus | HCV inhibitor | Giardia FBPA inh-1 | Giardia growth | Mammal cell tox | Giardia FBPA inh-2 | Rabbit FBPA inh | GAPDH coupling
C[C@H]1COc2cc(N3CCC[C@H]3CO)ccc2S(=O)(=O)N1 | - | - | - | - | . | . | . | . | . | . | .
O=[N+]([O-])c1ccc(S(=O)(=O)N2CCN(Cc3ccco3)CC2)cc1 | - | - | - | - | - | . | . | . | - | - | -
COc1ccc(-c2nc3ccccc3n2Cc2ccc(Cl)cc2)cc1 | - | - | - | - | . | . | . | . | . | . | .
Cc1ccccc1NC(C)C(=O)N/N=C/c1ccccc1OCc1cccc(Br)c1 (centres undefined) | - | ? | - | ? | ? | - | . | . | . | . | .
CC(C)(C)CC(C)(C)NCC(=O)Nc1c2c(nc3ccccc13)CCC2 | - | - | - | - | - | 4.46µM | - | - | - | - | -
Cc1ccc(NC(=O)c2ccc(NC(=O)N3CCSc4ncccc43)cc2)c(Cl)c1 | ? | - | ? | - | . | . | . | . | . | . | .
O=C(Nc1nnc(-c2ccco2)o1)c1ccc(S(=O)(=O)N2CCCC2)cc1 | - | . | - | . | - | 5µM | -[10.4 µM] | - | - | - | -
O=C1[C@H]2[C@H]3[C@H](O)[C@H](O)C/C(=N/OC[C@@H](O)COCc4ccco4)[C@H]3CC[C@@H]2C(=O)N1C1CCCCC1 | . | . | . | . | . | -[12.9 µM] | . | . | . | . | .
S=c1nc(C2COc3ccccc3O2)[nH][nH]1 (centres undefined) | - | - | - | - | - | ? | . | . | . | . | .
COC(=O)C[C@@H]1C=C[C@@H](NC(=O)CN(C)C)[C@@H](CO)O1 | - | - | - | - | . | . | . | . | . | . | .
c1cc2c(cc1NC1CCCCCC1)OCO2 | - | - | - | - | - | 25.1µM | - | - | 7.08µM | ? | -
COC(=O)C1CCCCN1Cc1ccc2c(c1)CN(C(=O)c1ccc(F)cc1)CCO2 (centres undefined) | . | - | - | - | . | . | . | . | . | . | .
CCN(CC)c1ccc(N)cc1S(=O)(=O)Nc1ccccc1OC | ? | - | - | - | - | 15.8µM | -[10.4 µM] | - | - | - | -
CCOc1ccc(OCCOCCN2CCCC2)cc1 | - | . | - | . | - | 28.2µM | ? | - | - | - | -
CC(C)OC(=O)CC1C(=O)NCCN1C(=S)NC(=O)c1ccccc1 (centres undefined) | - | - | - | - | - | 11.2µM | - | - | - | - | -
CCOc1ccc(OCCN2CCCCC2)cc1 | - | - | - | - | - | - | . | . | . | . | .
Cc1cc(Br)ccc1OCCOCCN1CCCC1 | - | . | - | . | ? | 15.8µM | -[10.4 µM] | - | - | - | -
Cc1nc2cc(-c3cccc(Cl)c3)nn2c(N2CCN(C(=O)c3ccco3)CC2)c1C | . | . | . | . | . | - | . | . | . | . | .
